Assay [1] can be described thus: BSK_SAg_PBMCCytotoxicity: PBMC Cytotoxicity Assessment in the BioMAP Diversity Plus: SAg Assay (AID 2283093).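 Further: PBMC viability measured as Alamar Blue reduction fluorescence at 546/580 nm; fitted both ways against DMSO so a hit may be loss or gain of signal.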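 On AC50: PBMC superantigen activated with SEB plus TSST-1 one hour after compound addition.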 The following applies: primary human HUVEC with PBMC. The method in brief: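 Alamar Blue reduction (6 h, ex/em 546/580 nm) read after 90 h culture of PBMC pre-dosed 1 h then stimulated with SEB plus TSST-1, 20 ng/mL each. Gain or loss of signal fitted relative to DMSO.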

Read-out in assay [2]: Interleukin-8 (IL8), CXCL8 (gene 3576)
Kind of assay: BSK_SAg_IL8: BioMAP Diversity Plus: SAg Assay for Interleukin-8 (IL8) Biomarker Activity (AID 2283094). The following applies: primary human HUVEC with PBMC; actives raise or lower the signal. The method in brief:
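Primary human endothelial cells with PBMC, exposed 24 h; IL-8 determined by ELISA, analysed bidirectionally relative to DMSO.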

A short description of assay [3]: BSK_SAg_Proliferation: Cell Proliferation Assessment in the BioMAP Diversity Plus: SAg Assay (AID 2283095).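 Further: relative cell number as total protein by SRB absorbance in sub-confluent culture.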 As to conditions: primary human HUVEC with PBMC. The method in brief: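 A human primary co-culture of umbilical vein endothelium and blood mononuclear cells receives compound; relative cell number is quantified at 96 h by SRB staining and 560 nm absorbance, with DMSO-referenced bidirectional curve fitting.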

A short description of assay [4]: BSK_SAg_SRB: Viability Assessment in the BioMAP Diversity Plus: SAg Assay (AID 2283096).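 Further: cells read one day after compound addition; hits may be either gain or loss of signal compared with DMSO.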 As to conditions: primary human HUVEC with PBMC. The method in brief:
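SRB absorbance at 560 nm served as the viability read-out. Cells (HUVEC plus peripheral blood mononuclear cells) were TCA-fixed and stained 24 h post-dosing; activity fitted in both directions against DMSO controls.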

The target of assay [5] is human CYP19A1, CYP19A1 (gene 1588) (UniProt P11511). Kind of assay: NVS_ADME_hCYP19A1: NovaScreen (NVS) CYP450-related Enzyme Activity (ADME) Assay for human CYP19A1 (AID 2283098; active means hit-call score of the fitted dose curve at least 0.9, where 1 is the maximum). The method in brief:
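Primary testing was in duplicate at a single 10 uM concentration, with actives followed up in concentration-response series. Fluorescence read-out of recombinant enzyme activity at 0.5 h, cell-free. Acetonitrile was the negative-control baseline.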

The target in assay [6] is human Caspase 5 (CASP5), CASP5 (gene 838) (UniProt P51878). Kind of assay: NVS_ENZ_hCASP5: NovaScreen (NVS) Enzymatic Assay for human Caspase 5 (CASP5) (AID 2283137; active means hit-call score of the fitted dose curve at least 0.9, where 1 is the maximum). The method in brief:
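Caspase 5 enzyme activity, detected as fluorescence signal loss, is measured in a biochemical format using E. coli-expressed protein. Reading occurs 2 hours post-dosing. Screening runs at 25 uM, with confirmed actives titrated to 50 uM maximum.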

Assay [7] deals with human Beta-secretase (BACE), BACE1 (gene 23621) (UniProt P56817). Kind of assay: NVS_ENZ_hBACE: NovaScreen (NVS) Enzymatic Assay for human Beta-secretase (BACE) (AID 2283140; active means hit-call score of the fitted dose curve at least 0.9, where 1 is the maximum;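 further: hits are inhibitors that reduce fluorescent substrate signal versus DMSO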). The method in brief:
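Enzyme activity of SF9-produced BACE1 is measured cell-free by fluorescence, 1 hour post dosing, normalised to DMSO. Screening used 25 uM in duplicate, with concentration-response follow-up for actives.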

Assay [8] has as its target human Dual Specificity Protein Phosphatase 3 (DUSP3), DUSP3 (gene 1845) (UniProt P51452). Put plainly: NVS_ENZ_hDUSP3: NovaScreen (NVS) Enzymatic Assay for human Dual Specificity Protein Phosphatase 3 (DUSP3) (AID 2283152; active means hit-call score of the fitted dose curve at least 0.9, where 1 is the maximum;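 further: phosphatase activity of recombinant human DUSP3 on a fluorogenic substrate without cells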). The method in brief:
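Cell-free fluorescence-intensity enzyme activity assay with recombinant protein and substrate; loss of signal fitted relative to DMSO baseline. Primary screen in duplicate at 25 uM, actives then run in concentration series; measured 0 h after dosing.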

The target in assay [9] is human Ephrin type-A Receptor 1 (EphA1), EPHA1 (gene 2041) (UniProt P21709). Kind of assay: NVS_ENZ_hEphA1: NovaScreen (NVS) Enzymatic Assay for human Ephrin type-A Receptor 1 (EphA1) (AID 2283158; active means hit-call score of the fitted dose curve at least 0.9, where 1 is the maximum;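 further: activity is signal loss versus DMSO meaning EphA1 kinase inhibition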). The method in brief: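 Fluorescent substrate conversion, resolved by mobility-shift separation, measured 1 hour post-dosing using recombinant enzyme; signal loss relative to DMSO baseline. Single-concentration duplicates at 25 uM preceded singleton concentration series topping at 50 uM.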
Chain of human Ephrin type-A Receptor 1 (EphA1), EPHA1 (gene 2041) (P21709 whole entry, looked up): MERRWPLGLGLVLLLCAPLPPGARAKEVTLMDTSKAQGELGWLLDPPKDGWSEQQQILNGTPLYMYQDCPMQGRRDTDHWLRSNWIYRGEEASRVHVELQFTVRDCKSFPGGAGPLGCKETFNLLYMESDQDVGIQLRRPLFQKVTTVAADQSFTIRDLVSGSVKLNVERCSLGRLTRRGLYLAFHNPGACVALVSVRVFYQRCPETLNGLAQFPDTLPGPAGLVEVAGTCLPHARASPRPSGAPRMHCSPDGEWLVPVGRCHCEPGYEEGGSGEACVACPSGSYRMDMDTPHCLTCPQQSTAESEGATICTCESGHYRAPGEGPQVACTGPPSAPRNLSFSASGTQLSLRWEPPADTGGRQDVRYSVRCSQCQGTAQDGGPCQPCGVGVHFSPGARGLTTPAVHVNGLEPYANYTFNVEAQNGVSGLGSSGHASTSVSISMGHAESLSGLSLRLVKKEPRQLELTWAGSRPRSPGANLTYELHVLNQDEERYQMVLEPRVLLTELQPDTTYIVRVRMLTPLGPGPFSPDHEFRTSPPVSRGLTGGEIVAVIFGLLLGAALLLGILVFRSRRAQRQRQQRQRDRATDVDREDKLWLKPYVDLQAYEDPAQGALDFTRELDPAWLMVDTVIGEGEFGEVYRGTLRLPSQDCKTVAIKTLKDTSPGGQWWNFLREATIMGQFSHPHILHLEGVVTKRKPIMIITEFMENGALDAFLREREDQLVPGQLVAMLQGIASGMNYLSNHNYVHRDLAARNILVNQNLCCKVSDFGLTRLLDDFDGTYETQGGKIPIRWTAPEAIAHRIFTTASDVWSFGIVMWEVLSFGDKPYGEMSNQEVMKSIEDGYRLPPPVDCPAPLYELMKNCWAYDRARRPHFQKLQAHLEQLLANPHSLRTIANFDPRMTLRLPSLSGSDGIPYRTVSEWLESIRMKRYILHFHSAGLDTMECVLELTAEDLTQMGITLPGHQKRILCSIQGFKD

Assay [10] deals with human Matrix Metalloproteinase-9 (MMP9), MMP9 (gene 4318) (UniProt P14780). Put plainly: NVS_ENZ_hMMP9: NovaScreen (NVS) Enzymatic Assay for human Matrix Metalloproteinase-9 (MMP9) (AID 2283190; active means hit-call score of the fitted dose curve at least 0.9, where 1 is the maximum;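 further: cell-free recombinant MMP9 protease activity read by fluorescent substrate signal; active means inhibition seen as loss of fluorescence signal versus DMSO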). The method in brief: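 Screening concentration 25 uM, duplicate wells, then dose series for confirmation. Cell-free enzymatic reaction measured by fluorescence intensity 1 h post-dosing; decreased signal versus DMSO taken as activity.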
Chain of human Matrix Metalloproteinase-9 (MMP9), MMP9 (gene 4318) (P14780 whole entry, looked up): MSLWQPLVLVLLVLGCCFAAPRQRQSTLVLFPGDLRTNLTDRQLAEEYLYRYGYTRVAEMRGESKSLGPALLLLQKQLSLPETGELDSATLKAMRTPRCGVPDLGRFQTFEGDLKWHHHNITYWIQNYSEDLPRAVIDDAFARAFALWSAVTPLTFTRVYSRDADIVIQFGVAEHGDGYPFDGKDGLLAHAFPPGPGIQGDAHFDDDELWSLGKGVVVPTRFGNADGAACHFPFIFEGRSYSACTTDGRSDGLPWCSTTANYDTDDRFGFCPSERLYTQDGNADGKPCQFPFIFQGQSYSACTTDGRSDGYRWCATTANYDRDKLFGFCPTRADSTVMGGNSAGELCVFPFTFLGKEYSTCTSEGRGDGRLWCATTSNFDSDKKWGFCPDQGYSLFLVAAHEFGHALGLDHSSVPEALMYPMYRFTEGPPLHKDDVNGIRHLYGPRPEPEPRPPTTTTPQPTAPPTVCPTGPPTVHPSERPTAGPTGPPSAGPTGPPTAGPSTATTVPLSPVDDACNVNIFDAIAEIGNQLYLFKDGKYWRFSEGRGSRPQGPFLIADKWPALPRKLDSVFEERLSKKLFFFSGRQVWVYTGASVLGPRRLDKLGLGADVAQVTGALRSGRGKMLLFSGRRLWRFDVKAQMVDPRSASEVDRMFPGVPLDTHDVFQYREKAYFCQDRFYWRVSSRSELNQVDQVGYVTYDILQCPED

The target in assay [11] is human Phosphodiesterase 10 (PDE10), PDE10A (gene 10846) (UniProt Q9Y233). Put plainly: NVS_ENZ_hPDE10: NovaScreen (NVS) Enzymatic Assay for human Phosphodiesterase 10 (PDE10) (AID 2283195; active means hit-call score of the fitted dose curve at least 0.9, where 1 is the maximum). The method in brief:
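Fluorescence readout after mobility-shift separation of substrate and product, 1 h reaction with recombinant human enzyme. Single-concentration duplicates at 25 uM, then concentration-response up to 50 uM for chemicals reaching threshold; DMSO baseline.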

Assay [12] deals with sheep Cyclooxygenase-1 (Cox1), PTGS1 (gene 443551) (UniProt P05979). Put plainly: NVS_ENZ_oCOX1: NovaScreen (NVS) Enzymatic Assay for sheep Cyclooxygenase-1 (Cox1) (AID 2283239; active means hit-call score of the fitted dose curve at least 0.9, where 1 is the maximum;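 further: actives reduce cyclooxygenase activity so potencies are for inhibitors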). The method in brief: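 Colorimetric enzyme readout using sheep seminal-vesicle cyclooxygenase-1, measured 0.66 h post-dosing. Single-concentration duplicates at 25 uM first, then concentration series for actives, with DMSO as baseline and plate controls.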

For assay [13], the target named is human CYP2C9, CYP2C9 (gene 1559) (UniProt P11712). Put plainly: NVS_ADME_hCYP2C9: NovaScreen (NVS) CYP450-related Enzyme Activity (ADME) Assay for human CYP2C9 (AID 2283108; active means hit-call score of the fitted dose curve at least 0.9, where 1 is the maximum). The method in brief: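 Fluorescence readout of CYP2C9 activity (SF9-expressed human enzyme) at 0.75 h. The primary screen used 10 uM in duplicate, with concentration-response follow-up for actives; acetonitrile was the negative control.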
Chain of human CYP2C9, CYP2C9 (gene 1559) (P11712 whole entry, looked up): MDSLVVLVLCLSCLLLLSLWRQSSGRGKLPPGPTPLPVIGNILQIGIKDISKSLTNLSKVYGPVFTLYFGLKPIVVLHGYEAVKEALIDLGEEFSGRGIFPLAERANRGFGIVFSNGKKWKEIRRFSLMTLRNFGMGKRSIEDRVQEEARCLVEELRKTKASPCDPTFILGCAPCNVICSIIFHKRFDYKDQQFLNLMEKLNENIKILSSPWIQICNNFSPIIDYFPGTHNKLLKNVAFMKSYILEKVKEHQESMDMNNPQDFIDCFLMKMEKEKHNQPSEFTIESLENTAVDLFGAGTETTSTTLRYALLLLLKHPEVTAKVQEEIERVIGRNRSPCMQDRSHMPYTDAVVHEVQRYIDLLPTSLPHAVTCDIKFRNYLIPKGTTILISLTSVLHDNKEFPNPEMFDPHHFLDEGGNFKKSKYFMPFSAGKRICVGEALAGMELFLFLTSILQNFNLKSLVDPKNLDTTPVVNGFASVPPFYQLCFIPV

In assay [14] the target is Cytochrome P450 3A4 (Homo sapiens) (UniProt P08684). Kind of assay: NVS_ADME_hCYP3A4: NovaScreen (NVS) CYP450-related Enzyme Activity (ADME) Assay for human CYP3A4 (AID 2283110; active means hit-call score of the fitted dose curve at least 0.9, where 1 is the maximum). The method in brief: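 Compounds screened in duplicate at 10 uM, with follow-up concentration-response for actives, against insect-cell-expressed recombinant enzyme. Activity read by fluorescence 0.33 h after dosing; loss of signal versus acetonitrile control indicates inhibition.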
Chain of Cytochrome P450 3A4 (Homo sapiens) (P08684 whole entry, looked up): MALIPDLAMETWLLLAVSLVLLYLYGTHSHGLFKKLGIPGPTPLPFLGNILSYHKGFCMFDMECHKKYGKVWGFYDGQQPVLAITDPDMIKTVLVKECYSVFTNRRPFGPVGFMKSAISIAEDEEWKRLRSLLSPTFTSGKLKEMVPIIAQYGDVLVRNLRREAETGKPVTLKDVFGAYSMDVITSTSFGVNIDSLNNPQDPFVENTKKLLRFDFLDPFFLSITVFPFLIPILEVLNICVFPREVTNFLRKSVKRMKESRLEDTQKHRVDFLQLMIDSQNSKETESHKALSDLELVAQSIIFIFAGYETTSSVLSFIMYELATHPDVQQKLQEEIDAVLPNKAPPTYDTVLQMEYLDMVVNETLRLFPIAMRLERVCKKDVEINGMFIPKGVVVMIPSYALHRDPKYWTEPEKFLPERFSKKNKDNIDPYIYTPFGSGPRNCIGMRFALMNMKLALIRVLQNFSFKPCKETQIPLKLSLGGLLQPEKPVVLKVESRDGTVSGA

Assay [15] concerns the target Cytochrome P450 2C19 (Homo sapiens) (UniProt P33261). Put plainly: NVS_ADME_hCYP2C19: NovaScreen (NVS) CYP450-related Enzyme Activity (ADME) Assay for human CYP2C19 (AID 2283113; active means hit-call score of the fitted dose curve at least 0.9, where 1 is the maximum;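 further: potency for inhibition seen as loss of fluorescent signal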). The method in brief: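 Compounds first screened in duplicate at 10 uM, then confirmed in concentration series. Insect-cell-expressed human CYP2C19 turned over a fluorogenic substrate, and fluorescence was read after 1 h. Inhibition taken as signal loss relative to acetonitrile.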

Assay [16] concerns the target human Vascular Endothelial Growth Factor Receptor 1 (VEGFR1), FLT1 (gene 2321) (UniProt P17948). Put plainly: NVS_ENZ_hVEGFR1: NovaScreen (NVS) Enzymatic Assay for human Vascular Endothelial Growth Factor Receptor 1 (VEGFR1) (AID 2283226; active means hit-call score of the fitted dose curve at least 0.9, where 1 is the maximum). The method in brief:
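Kinase activity of recombinant human VEGFR1 was read by fluorescence after electrophoretic separation of product from substrate, 1 h post-dosing; initial duplicate single-point testing at 25 uM, followed by concentration-series follow-up, with DMSO as baseline.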

Assay [17] deals with human Protein Tyrosine Phosphatase Non-receptor Type 6 (PTPN6), PTPN6 (gene 5777) (UniProt P29350). Put plainly: NVS_ENZ_hPTPN6: NovaScreen (NVS) Enzymatic Assay for human Protein Tyrosine Phosphatase Non-receptor Type 6 (PTPN6) (AID 2283210; active means hit-call score of the fitted dose curve at least 0.9, where 1 is the maximum). The method in brief:
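Recombinant human PTPN6 from SF9 cells, enzyme activity followed by fluorescence after mobility-shift separation of substrate and product at 1.33 h. Chemicals first tested at a single 25 uM in duplicate, then confirmed across concentration series; loss of signal relative to DMSO.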

“And” between values parts separate entries of the source, which are not always exact repeats. Equal values may be shown once. Results filed as inconclusive are left out. The source made the active and inactive calls. How the source made its calls, unless noted: active means hit-call score of the fitted dose curve at least 0.9, where 1 is the maximum; inactive means score below 0.9.

Chain of human Phosphodiesterase 10 (PDE10), PDE10A (gene 10846) (Q9Y233 whole entry, looked up): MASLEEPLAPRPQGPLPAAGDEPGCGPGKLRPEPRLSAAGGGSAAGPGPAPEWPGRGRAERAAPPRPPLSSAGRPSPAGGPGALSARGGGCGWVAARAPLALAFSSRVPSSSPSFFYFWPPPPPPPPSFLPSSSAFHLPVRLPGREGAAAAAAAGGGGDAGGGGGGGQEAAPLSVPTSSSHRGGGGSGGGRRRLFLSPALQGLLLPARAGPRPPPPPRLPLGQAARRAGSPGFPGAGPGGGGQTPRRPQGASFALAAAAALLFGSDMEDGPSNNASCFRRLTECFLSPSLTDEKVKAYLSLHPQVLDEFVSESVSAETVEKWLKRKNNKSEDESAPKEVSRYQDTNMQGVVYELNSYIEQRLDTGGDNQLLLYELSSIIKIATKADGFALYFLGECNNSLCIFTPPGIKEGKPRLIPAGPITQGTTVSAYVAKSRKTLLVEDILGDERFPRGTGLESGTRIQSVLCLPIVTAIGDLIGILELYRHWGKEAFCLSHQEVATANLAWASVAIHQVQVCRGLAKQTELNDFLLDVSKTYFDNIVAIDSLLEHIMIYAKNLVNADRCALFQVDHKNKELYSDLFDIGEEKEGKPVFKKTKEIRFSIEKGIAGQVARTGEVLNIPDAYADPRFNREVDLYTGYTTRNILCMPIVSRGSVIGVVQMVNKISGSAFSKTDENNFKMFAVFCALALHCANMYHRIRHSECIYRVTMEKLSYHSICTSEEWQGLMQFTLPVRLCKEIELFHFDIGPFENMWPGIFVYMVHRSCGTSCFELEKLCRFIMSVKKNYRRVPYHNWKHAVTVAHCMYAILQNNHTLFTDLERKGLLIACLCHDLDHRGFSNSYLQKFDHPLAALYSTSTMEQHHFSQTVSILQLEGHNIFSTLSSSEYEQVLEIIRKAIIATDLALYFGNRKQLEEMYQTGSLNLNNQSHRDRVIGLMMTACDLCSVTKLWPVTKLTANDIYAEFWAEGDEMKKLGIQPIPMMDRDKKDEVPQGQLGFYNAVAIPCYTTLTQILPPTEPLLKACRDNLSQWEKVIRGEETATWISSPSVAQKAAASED
Chain of human Beta-secretase (BACE), BACE1 (gene 23621) (P56817 whole entry, looked up): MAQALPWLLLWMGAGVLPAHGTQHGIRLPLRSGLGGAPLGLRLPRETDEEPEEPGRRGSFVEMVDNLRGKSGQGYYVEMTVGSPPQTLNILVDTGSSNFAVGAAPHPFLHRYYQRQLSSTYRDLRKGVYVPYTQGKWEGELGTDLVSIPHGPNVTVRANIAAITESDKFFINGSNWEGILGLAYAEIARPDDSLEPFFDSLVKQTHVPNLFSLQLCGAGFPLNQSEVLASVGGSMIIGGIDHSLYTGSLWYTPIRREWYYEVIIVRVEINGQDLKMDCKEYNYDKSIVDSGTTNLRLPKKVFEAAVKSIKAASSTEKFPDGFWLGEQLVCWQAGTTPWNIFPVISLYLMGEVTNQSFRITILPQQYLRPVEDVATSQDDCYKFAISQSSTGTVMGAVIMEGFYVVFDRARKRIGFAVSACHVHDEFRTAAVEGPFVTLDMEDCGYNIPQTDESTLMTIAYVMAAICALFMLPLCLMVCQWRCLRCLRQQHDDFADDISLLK
Chain of human CYP19A1, CYP19A1 (gene 1588) (P11511 whole entry, looked up): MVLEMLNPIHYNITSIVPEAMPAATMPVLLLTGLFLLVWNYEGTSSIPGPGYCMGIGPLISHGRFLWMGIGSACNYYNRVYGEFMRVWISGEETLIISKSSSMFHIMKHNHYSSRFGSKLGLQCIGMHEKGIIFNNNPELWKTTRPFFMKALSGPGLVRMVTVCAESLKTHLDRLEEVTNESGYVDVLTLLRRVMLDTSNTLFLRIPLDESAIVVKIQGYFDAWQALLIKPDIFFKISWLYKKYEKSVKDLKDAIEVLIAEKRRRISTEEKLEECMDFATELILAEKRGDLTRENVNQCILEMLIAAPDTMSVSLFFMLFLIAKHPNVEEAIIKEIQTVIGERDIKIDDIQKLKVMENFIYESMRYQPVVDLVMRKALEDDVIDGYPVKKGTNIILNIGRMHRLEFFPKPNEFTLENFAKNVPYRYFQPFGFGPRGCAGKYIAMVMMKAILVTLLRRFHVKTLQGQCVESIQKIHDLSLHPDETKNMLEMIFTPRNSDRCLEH
Chain of human Dual Specificity Protein Phosphatase 3 (DUSP3), DUSP3 (gene 1845) (P51452 whole entry, looked up): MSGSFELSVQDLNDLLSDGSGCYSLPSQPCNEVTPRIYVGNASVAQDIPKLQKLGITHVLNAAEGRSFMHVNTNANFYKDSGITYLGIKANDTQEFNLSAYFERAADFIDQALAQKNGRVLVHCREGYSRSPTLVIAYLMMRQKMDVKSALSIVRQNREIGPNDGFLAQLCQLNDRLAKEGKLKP

By AC50 is commonly meant the concentration at which the activity in the assay is half-maximal. As to `CC(=O)[C@H]1CC[C@H]2[C@@H]3CC=C4C[C@@H](O)CC[C@]4(C)[C@H]3CC[C@]12C`, in [1], the AC50 is 6.25 µM (active) and 7.57 µM (active). The result in [2], in assay [3] and in assay [4] was inactive.
Regarding `CCCCCCCCCCCCCOS(=O)(=O)O`, in [5], the call was inactive.
On to `CCCCCCCCCC=O`, for which the outcome in assay [1], in [2], in [3] and in assay [4] was inactive.
As for `CCCCC/C=C/C=C/C=O`, the AC50 in [1] is 20 µM (active); in assay [2], 20 µM (active); in assay [3] it was 14.2 µM (active); in [4] it was 31.5 µM (active); in [6], 0.627 µM (active); in [7], 25 µM (active). Moreover, the AC50 in assay [8] is 9.31 µM (active); in assay [10] it was 25 µM (active). For the same molecule, the outcome in assay [9] and in [11] was inactive.
As for `COC(=O)c1ccc(C)cc1`, the result in assay [1], in assay [2], in [3], in assay [4], in assay [7] and in assay [12] was inactive.
As for `CNC[C@H](O)c1cccc(O)c1`, the result in assay [1], in assay [2], in assay [3] and in assay [4] was inactive. Also, the AC50 in assay [10] was 10.6 µM (active).
For `O=[N+]([O-])c1cc(C(F)(F)F)ccc1Cl`, the result in assay [1], in assay [2], in assay [3], in assay [4] and in assay [9] was inactive. Moreover, the AC50 in assay [11] is 35 µM (active).
For `CC(C)Oc1ccccc1O`, the outcome in assay [1], in assay [2], in [3], in assay [4] and in assay [9] was inactive.
Take `CC(=O)O[C@]1(C(C)=O)CC[C@H]2[C@@H]3C[C@H](C)C4=CC(=O)CC[C@]4(C)[C@H]3CC[C@@]21C`: the outcome in [1], in [2], in [3], in assay [4] and in assay [10] was inactive. In addition, the AC50 in assay [13] was 0.119 µM (active); in [14] it was 0.00997 µM (active); in [15], 2.5 µM (active).
On to `CCCCC(CC)COCCC#N` (stereo unspecified), for which the result in assay [1], in [3], in assay [4] and in [11] was inactive. Also, the AC50 in assay [2] is 0.0801 µM (active).
As for `c1ccc2c(c1)c1cccc3ccc4cccc2c4c31`, the outcome in [1], in [2], in assay [3], in assay [4], in assay [11] and in assay [16] was inactive.
With `O=P(c1ccccc1)(c1ccccc1)c1ccccc1`, the result in assay [1], in assay [2], in assay [3] and in [4] was inactive. Moreover, the AC50 in assay [13] was 3.19 µM (active); in assay [15], 0.0121 µM (active).
Regarding `O=C(O)c1ccc([N+](=O)[O-])cc1`, the outcome in [1], in [2], in [3], in assay [4] and in assay [17] was inactive.

(Values after PubChem BioAssay (EPA / NIEHS).)
